Data reported in PubChem BioAssay AID1852 (Sanford-Burnham Center for Chemical Genomics, 2009).
The whole screen tested about 2,500 compounds, of which about 1,100 (44%) were called active. So high a share suggests a set chosen from earlier hits. The list shows a part of the results. Unmarked numbers belong to inactive results.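 The calls were made as follows: active = inhibition above 50% at 4 µM in the single-point screen; inactive = inhibition of 50% or less.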

Experiment: TNF-a-driven NF-kB reporter inhibitors, primary screen, selectivity assay for NOD1/NOD2 signaling inhibitor project, cell-based, HEK293T NF-kB-Luc, luminescence (AID 1852)
Conditions: TNF-a induced, 14 h, at 4 µM, active compounds read high

Row | Compound | inhibition
1 | CC(=O)N1CCc2cc(S(=O)(=O)NCc3ccc(C)cc3)ccc21 | 26.3%
2 | COc1ccc(Cc2nc(-c3ccc(-n4cccc4)cc3)no2)cc1OC | 48.8%
3 | CCC(=O)NC(/C=C/c1ccccc1)c1cc([N+](=O)[O-])c2cccnc2c1O (stereo not drawn) | 81.6% (active)
4 | COc1ccccc1CNc1ncnc2sccc12 | 54.1% (active)
5 | CCOC(=O)c1ccc(NC(=O)c2ccc(C)c(S(=O)(=O)N3CCOCC3)c2)cc1 | 47.7%
6 | COc1ccc(C2C(O)C(c3c[nH]c4ccccc34)=NN2C(=O)CCl)cc1 (stereo not drawn) | 96.7% (active)
7 | COc1cccc(NC(=O)CN(C)CC(=O)Nc2ccc(C)c([N+](=O)[O-])c2)c1 | 42.8%
8 | FC(F)(F)c1cc(Sc2ccccc2)nc(-c2ccccn2)n1 | -4.1%
9 | O=[N+]([O-])c1cccnc1S(=O)(=O)c1ccccc1 | 69.6% (active)
10 | COc1cc(C(=O)NCCOc2cc(C)ccc2C(C)C)cc(OC)c1OC | 52.4% (active)
11 | Cc1ccc(-n2nc3c(=O)n(C(C)C(=O)NCCCc4ccccc4)nc(C)c3c2C)cc1 (stereo not drawn) | 53.9% (active)
12 | COc1ccc(-c2cn[nH]c2-c2ccc(OCc3ccccc3)cc2O)cc1 | 32.2%
13 | Cc1ccc(O)c(C(=O)c2cnc3c(c2)COc2ccc(C)cc2-3)c1 | 22%
14 | Cn1c(-c2ccccc2)c(C(=O)CCl)c2ccccc21 | 76.3% (active)
15 | Cc1cccc(N2CCN(C(=O)Cc3cn(C)c4ccccc34)CC2)c1C | -31.6%
16 | O=C(CCCN1C(=O)/C(=C/c2cccs2)SC1=S)Nc1cccc(O)c1 | -2.9%
17 | O=C(Nc1ccc2nc3n(c(=O)c2c1)CCCCC3)c1c(F)ccc([N+](=O)[O-])c1F | 94.6% (active)
18 | Cc1ccc(-n2c(C)cc(/C=c3/sc4nc5ccccc5n4c3=O)c2C)cc1 | -32%
19 | O=C(c1ccccc1)N1CCSc2sccc2C1=O | 52.7% (active)
20 | Cn1c(/C=C/c2ccc(Cl)cc2)c([N+](=O)[O-])c(=O)n(C)c1=O | 18.7%

Row | Compound | inhibition
21 | Cc1ccc(C(=O)NC(=C(Cl)Cl)S(=O)(=O)c2ccc(C)cc2)cc1 | 4.6%
22 | O=C(NCCCSc1ccccc1)c1cc(Cl)ccc1O | 80.1% (active)
23 | O=C(CCl)N(Cc1ccccc1)c1ccccc1 | 89.7% (active)
24 | COc1ccc(C2C(C(=O)N3CCOCC3)CCC(=O)N2c2ccc(OC)cc2)cc1 (stereo not drawn) | 17.2%
25 | CC(C)(C)c1ccc(C(=O)O/N=C(\N)c2ccccn2)cc1 | 22.5%
26 | Cc1cc(C(=O)Nc2nc(-c3ccccn3)cs2)ccc1[N+](=O)[O-] | -1%
27 | Cc1ccc(Sc2ccc(/C=C3/C(=O)NN(c4ccccc4)C3=O)o2)cc1 | -8.6%
28 | O=C(CSc1nc2nc(-c3cccs3)cc(C(F)(F)F)c2c(=O)[nH]1)Nc1c(F)c(F)c(F)c(F)c1F | 92.5% (active)
29 | COc1cc(/C=C/c2ccc3cccc(O)c3n2)cc(Br)c1OC | 28.6%
30 | COc1ccc(NS(=O)(=O)c2ccc3c(c2)Cc2ccccc2-3)cn1 | 25.4%
31 | COc1cccc(/C=N/NC(=O)CNC(=O)C(c2ccccc2)c2ccccc2)c1O | 92.3% (active)
32 | CC(C)c1ccc(-c2nnn(CCC(=O)O)n2)cc1 | 49.4%
33 | CCN(CC)c1ccc(/C=C/c2ccc3ccc(OC)cc3[n+]2CC)cc1 | 38.2%
34 | COc1ccc(NC(=S)NC(NC(=O)c2ccc(Cl)cc2Cl)C(Cl)(Cl)Cl)c([N+](=O)[O-])c1 (stereo not drawn) | 34.9%
35 | Cc1cc(C)nc(SC2=CS(=O)(=O)c3ccccc32)n1 | 14.1%
36 | CN(C)S(=O)(=O)c1cccc(NC(=O)CSc2cccc3cccnc23)c1 | 100% (active)
37 | Cc1ccccc1NC(=O)COC(=O)c1ccc(S(C)(=O)=O)c([N+](=O)[O-])c1 | 13%
38 | CCN(CC)S(=O)(=O)c1cccc(NC(=O)Nc2cccc(C(F)(F)F)c2)c1 | 69% (active)
39 | O=C(Nc1ccc(C(F)(F)F)cc1)C1CCN(S(=O)(=O)c2ccc(N3CCCC3=O)cc2)CC1 | 63.7% (active)
40 | Cc1ccc(NC(=O)/C=C/c2ccc([N+](=O)[O-])s2)c(C)c1 | 100% (active)

Row | Compound | inhibition
41 | Cc1sc(NC(=O)c2ccccc2)c(C(c2ccccn2)N2CCN(CCO)CC2)c1C (stereo not drawn) | 51.9% (active)
42 | CC(=O)Nc1ccc2nc(NC(=O)c3ccc([N+](=O)[O-])o3)sc2c1 | 18.3%
43 | O=C(Oc1c(Cl)cc(Cl)c2cccnc12)c1ccco1 | 106% (active)
44 | Cc1ccnc(NC(=O)CSc2cc(=O)n(C)c3ccccc23)c1 | 86.3% (active)
45 | Cc1ccc(-n2c(O)c(/C=C3/C(c4ccccc4)=Nc4ccccc43)c(=O)[nH]c2=O)cc1 | 28.1%
46 | O=S(=O)(NCC1CCCO1)c1ccc(-c2ccc(S(=O)(=O)NCC3CCCO3)cc2)cc1 (stereo not drawn) | 34.8%
47 | O=C(CN1C(=O)c2ccccc2S1(=O)=O)c1ccc2c(c1)OCCCO2 | 95.7% (active)
48 | Cc1scc(C(=O)N/N=C/c2ccc([N+](=O)[O-])o2)c1C | 72% (active)
49 | COc1cc(CNc2ccc3[nH]c(=O)[nH]c3c2)ccc1OCc1ccc(F)cc1Cl | 28.6%
50 | COc1ccc(CC2(CO)CCN(CC3=Cc4cc(Cl)ccc4OC3)CC2)cc1 | 44%
51 | CCOc1ccc(-n2c(C)c(C(C)=O)c3cc(O)ccc32)cc1 | 40.7%
52 | CNC(=O)c1nnsc1S(=O)(=O)c1ccc(Cl)cc1 | 91.4% (active)
53 | Oc1ccc(/C=N/Nc2nccnc2Cl)c(O)c1 | 39.8%
54 | CCCCN(CC)c1nc(-c2ccncc2)nc2ccccc12 | 34.7%
55 | O=[N+]([O-])c1cc([N+](=O)[O-])c2oc(-c3ccccc3)c(Br)c2c1O | 66% (active)
56 | CCOc1ccc(NC(=O)C2CCCN(S(=O)(=O)c3c(C)noc3C)C2)cc1 (stereo not drawn) | 49.2%
57 | CC(C)(C)c1ccc(/C=N/Nc2ccc(C(=O)O)cc2)cc1 | -61%
58 | COc1ccccc1OCCCOc1cccc(/C=C2\SC(=O)NC2=O)c1 | 3.3%
